These entries were drawn from the full list. How many sequences the whole screen found active is unknown.
B1: il2ra_site2_3nfp_normal_mot_HHH_b1_05785_af2_000000002_0001_41_57_H_._HHH_b1_03527_af2_0001_0000800015_0000001_0 (protein)
chain: SSSSDEAEEYVKAALALLEEALEQGDEELFEKLARLIELAIEDLGNPELEERLEELKERGSSSSS
B2: il2ra_site2_2erj_sap_23_mot_ca9fcc9ace360711d783d1260e4fbff1_0001_1_af2_000000007_0001_15_32_H_._HHH_b2_04203_af2_0001_0000300022_0000001_0_0001 (protein)
chain: SSSDREEARVHFLAFRAMRLNNNGNPEEAQKVLEEAKEIAEENNNEELREWLEAMERTIKHSSSS
B3: il2ra_site2_3nfp_sap_18_mot_HHH_b1_07556_000000077_0001_42_55_H_._HHH_b2_07201_0001_0000400029_0000001_0_0001 (protein)
chain: SSSSDEEEEVKRSLEYLKAVAKLHNDEELQEVIEEAERILEEDNDPEKAAEALSEIALKLASSSS
B4: il2ra_site1_2b5i_sap_7_mot_HHH_b1_05947_000000126_0001_42_56_H_._HHH_b1_05810_af2_0001_0000100008_0000001_1_0001_af2pred_0001_af2pred (protein)
chain: SSSSSEEEQRAFELYHEASRAFSNGDKERARELLEEAIELAEEAGDPKIKRELEQFLEMLSSSSS
B5: il2ra_site1_3nfp_sap_21_mot_HHH_b2_04910_af2_000000236_0001_1_18_H_._4946fae19574d7b03d9e348227509a78_0001_0001_0000300023_0000001_0_0001_af2pred_0001_af2pred (protein)
chain: SSSDEREVHKLLKEALEAALKGNPEEARELLEEAERLAKELNNPRAEHTVEKALKSFERARSSSS
B6: il2ra_site2_2erj_normal_mot_76e6e8f7232a9e65eeaab5ff8ecb4c96_0001_000000242_0001_17_31_H_._HHH_eva_0320_af2_0001_0000500007_0000001_1 (protein)
chain: SSTEEEEVRRVVEEAEELIKRGDLEEAEEVLSEAFTLVYELGDEELVILILELAHELVRLLAKSS
B7: il2ra_site2_2erj_normal_mot_af86707857d369f3e1d85dcabc5f9321_0001_000000201_0001_14_29_H_._HHH_b1_07617_0001_0001000035_0000001_1_af2pred_0001_af2pred (protein)
chain: SSSSDEEEQIERLLREARELLEEGDPERAREVVWEAAQLAAESDNEELLKEILELLREIHGSSSS
B8: il2ra_site1_2b5i_normal_mot_HHH_b1_00432_000000039_0001_1_18_H_._HHH_b1_02735_0001_0000300013_0000001_0_af2pred_dldesign_0_af2pred (protein)
chain: SSSSSSDEEIEAAEDLALQALKEKDKEKRKELLEEALRLAQKGKDAKLVAQIQELLERLKSSSSS
B9: il2ra_site2_3nfp_normal_mot_HHH_b2_04451_000000238_0001_21_37_H_._HHH_b2_00723_af2_0001_0000500044_0000001_0 (protein)
chain: SSSSDLEEEVERLIEEVERLLEEGDKHEAAQLLLEATKLVAELNNEELARILLELFELLQKSSSS
B10: il2ra_site1_3nfp_sap_8_mot_d8099cd8ef6a59b9c03de2010570d688_0001_af2_000000259_0001_37_51_H_._HHH_b2_05910_0001_0000100005_0000001_0_0001 (protein)
chain: SAEEFVKRAKELVPPELQELLERALELALKRQDPKLARLLIKAVAAIQQGDPEKAEEVLKELEER
B11: il2ra_site1_2b5i_normal_mot_HHH_b1_08745_af2_000000166_0001_39_57_H_._HHH_b1_05884_0001_0000600032_0000001_0_af2pred_dldesign_0_af2pred (protein)
chain: SSSSSPEIQKLREMFEEADRLFKAGKYEEAKELLEKALKLAKELGANLELRIIQSALEQLESSSS
B12: il2ra_site1_2b5i_sap_15_mot_1dae16775e8f4074d71d019417416b97_0001_af2_000000275_0001_1_12_H_._HHH_b2_07869_0001_0000400013_0000001_1_0001_af2pred_0001_af2pred_1 (protein)
chain: SSSSTDVAREVFRLLEEADRLARNGNPEEAEKLLREAEELAEENGNRALLKFVRAALRALSSSSS
B13: il2ra_site1_2b5i_sap_9_mot_HHH_b2_07540_af2_000000089_0001_1_16_H_._HHH_b1_01333_af2_0001_0000100003_0000001_0_0001_af2pred_0001_af2pred (protein)
chain: SSSSSSEELLELLREADELFKNGNPEEAEKVLERAEELAERNGTKSMLRSVRSMLELLRESSSSS
B14: il2ra_site1_3nfp_sap_6_mot_HHH_b2_06502_000000163_0001_42_55_H_._HEEHE_0113_0001_0000200018_0000001_0_0001 (protein)
chain: SSSSSNDEAWRLLREAYEEFKKAKSREEMRELLEEAERLARELGDERLLRDIEKWLEQMKSSSSS
B15: il2ra_site2_2erj_sap_24_mot_HHH_b1_07975_000000000_0001_41_57_H_._HHH_b1_08466_af2_0001_0000800020_0000001_0_0001_af2pred_0001_af2pred (protein)
chain: SSSSSEEEEELKEFIEELVREFGLSEEVQKELEEIARFALEQGIDEEDIKKWLKLFAEETSSSSS
B16: il2ra_site2_3nfp_normal_mot_HHH_b1_01086_af2_000000264_0001_39_53_H_._a6da1dbab15e72488587f943ddaf1f3f_0001_1_af2_0001_0000500054_0000001_0 (protein)
chain: DREELLERIVREKDPRVEELLEEIKEAKERNDEELLEKLAKRLALIAFELGDPEVFALAADLQSI
B17: il2ra_site2_3nfp_normal_mot_HHH_b1_08498_000000146_0001_21_37_H_._HHH_b1_08008_0001_0000100001_0000001_0 (protein)
chain: SSSSDEEHLEAATRLIRAAAWALNDPELERRAEELLEEIKEHGDPELKQELAELTHEAFELSSSS
B18: il2ra_site2_2erj_normal_mot_HHH_b1_05749_af2_000000086_0001_23_39_H_._HHH_b2_01918_0001_0000200007_0000001_0 (protein)
chain: SSSSDELEEEVEELLEEVRRAYEEGDLEEAYRLAVRVFALAAENNDPELQRAVTRLLEELSSSSS
B19: il2ra_site1_3nfp_sap_17_mot_0eddeacbb14b769e73e254714f31e2f9_0001_af2_000000052_0001_37_51_H_._7093d3a5e4329be201a559e39cb9bd18_0001_0001_0000800048_0000001_0_0 … (protein)
chain: SSSDEAKELAEEAIEELERLIKEGDVRAVAETIRRIAKELLELNDPEALELLQREVRKLLRSSSS
B20: il2ra_site1_2b5i_sap_17_mot_2cbe48e66a1f39b3fed734b245ab0a04_0001_000000015_0001_17_31_H_._HHH_b1_01921_0001_0000600034_0000001_0_0001_af2pred_dldesign_0_af2pre … (protein)
chain: SSSSSDVKEVLELFEEANKLFQAGKPEEAKEVLEKALEKAKALGAEAHIRIIESALEQLESSSSS
B21: il2ra_site1_3nfp_sap_12_mot_HHH_b1_07180_af2_000000260_0001_1_19_H_._HHH_b2_06317_af2_0001_0000500010_0000001_0_0001_af2pred_0001_af2pred_1 (protein)
chain: SDEELIKKLVRIAVEQNSPRLLRKILRDFERYTGDPEEAERILEELIEEVLGDPEEARRLVEEAK
B22: il2ra_site1_1z92_normal_mot_c9a8daa1dfea21d1414aecde54be4f54_0001_1_af2_000000024_0001_32_46_H_._0e4f66a3c4b070984708d3e1d5382b02_0001_1_af2_0001_0000100008_000 … (protein)
chain: NVAERLFEQAEELGVPPRAVVLALVSAVHAEDPRLREEAEELLERVRRGELPPEEAVRLLAELLE
B23: il2ra_site1_3nfp_sap_9_mot_HHH_b1_03716_af2_000000235_0001_20_37_H_._HHH_b1_05438_0001_0000400011_0000001_0_0001_af2pred_0001_af2pred_1 (protein)
chain: SSSSTELKELLKIVQRLFEEFNLSEEQAQELLQLAEELAKEGVSLEEIEELLRELAERLSSSSSS
B24: il2ra_site2_3nfp_sap_18_mot_11405e7faed88c9d08fdae67291e590b_0001_1_000000110_0001_14_30_H_._HHH_b2_00163_af2_0001_0000300012_0000001_0_0001 (protein)
chain: SSSSDKHERYLRAALELIERAIREGDHEIARRMLETVKSAAEDNNDEEIEELVEELEELLRSSSS

Target: il2ra, P01589
Experiment: yeast display titration

Chain of il2ra, P01589 (P01589 whole entry): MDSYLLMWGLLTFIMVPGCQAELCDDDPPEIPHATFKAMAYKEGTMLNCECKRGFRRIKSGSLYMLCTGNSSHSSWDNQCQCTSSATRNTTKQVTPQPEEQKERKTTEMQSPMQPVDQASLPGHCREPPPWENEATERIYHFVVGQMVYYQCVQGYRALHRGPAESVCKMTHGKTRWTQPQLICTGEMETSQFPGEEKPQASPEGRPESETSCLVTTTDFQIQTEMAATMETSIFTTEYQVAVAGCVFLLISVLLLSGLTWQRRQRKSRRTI

Row | Binder | apparent Kd
1 | B1 | no binding seen (inactive)
2 | B2 | no binding seen (inactive)
3 | B3 | no binding seen (inactive)
4 | B4 | no binding seen (inactive)
5 | B5 | no binding seen (inactive)
6 | B6 | no binding seen (inactive)
7 | B7 | no binding seen (inactive)
8 | B8 | no binding seen (inactive)
9 | B9 | no binding seen (inactive)
10 | B10 | no binding seen (inactive)
11 | B11 | no binding seen (inactive)
12 | B12 | no binding seen (inactive)
13 | B13 | no binding seen (inactive)
14 | B14 | no binding seen (inactive)
15 | B15 | no binding seen (inactive)
16 | B16 | no binding seen (inactive)
17 | B17 | no binding seen (inactive)
18 | B18 | no binding seen (inactive)
19 | B19 | no binding seen (inactive)
20 | B20 | no binding seen (inactive)
21 | B21 | no binding seen (inactive)
22 | B22 | no binding seen (inactive)
23 | B23 | no binding seen (inactive)
24 | B24 | no binding seen (inactive)
